# Bioassay records (PubChem)
# Pf Dd2 inh: blocks in vitro growth of P. falciparum Dd2; Potency, µM (series often up to 28.9 µM), without a hit: at the top dose activity, negative = inhibition, hits mostly inhibitors; 120,000 tested, 4.3% active; P. falciparum Dd2 growth, SYBR Green, 72 h; AID 1347417; active means well fitted inhibition curve with a large enough effect;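 further: plate controls were DMSO vehicle for no effect and reference drug for full effect; nearly all actives have a fitted effect of over 65% in size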
#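 Infected erythrocytes (Dd2, 0.3% parasitemia, 2.5% hematocrit final) are added to compound in RPMI-1640/Albumax II medium, grown 72 h at 37C in low oxygen, then lysed with saponin/Triton-X containing SYBR Green and read by fluorescence.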
# * = called active by the depositor; i = inactive; [ ] = another dose, or the depositor's remark. Shown is part of a subset that was picked to be rich in hits. Potency means the concentration at half of the fitted maximal effect.
SMILES,Pf Dd2 inh
O=C1NCCCCCN(C(=O)Cc2cccc(F)c2)[C@@H]2CCCC[C@H]12,i
CC(C)CNC(=O)c1csc(-c2cccc(OC(C)C)c2)n1,-14%
Cc1cc(C(=O)N2CCC3(CC2)CC(N(Cc2ccc(F)cc2)C2CC2)CCO3)n(C)n1 (stereo not given),i
CN(C)S(=O)(=O)N1CCCC(c2nnc(CN3CCCCC3)n2C)C1 (stereo not given),-19%
O=[S+]([O-])(c1ccccc1)N1CCn2c(nnc2-c2ccccc2)C1,-6%
O=C(CCCn1ccnc1)N1CCC2(CCC(=O)N(Cc3ccncc3)C2)CC1,18%
COc1ccc(CN2CCCC3(Cc4ccccc4CNC3=O)C2)c(OC)n1 (stereo not given),5µM*
Cc1nc2c(C(=O)NCCc3ccccc3)c[nH]n2c(=O)c1Cc1ccc(F)cc1Cl,18%
Cc1nc([C@H]2CCN(Cc3ccc(C(F)(F)F)cc3)C[C@H]2NC(=O)C2CC2)n[nH]1,-10%
Cc1cccc(C2C=C(c3ccc(C)c(C)c3)Nc3nnnn32)c1 (stereo not given),11µM*
Cc1ccc(CCNC(=O)c2cc(Nc3ccc(C)c(C)c3)nc3ccccc23)cc1,-2%
COc1ccc(NC(=O)Cn2cccc2-c2nc(-c3ccc(F)cc3)no2)cc1Cl,11µM*
COCCNC(=O)C[C@@H]1C[C@H]2O[C@H](CNC(=O)Nc3cccnc3)[C@@H](O)[C@H]2O1,31%[44.1 µM]
COCc1cc(=O)n(CC(=O)Nc2ccc(C)c(Cl)c2)c(N2CCOCC2)n1,-2%
Cc1ccc(N2CCN(c3cc(C)nc4c(-c5ccc(Cl)cc5)c(C)nn34)CC2C)cc1 (stereo not given),i
CN1CCCN(C(=O)CCc2ccccc2)c2ccccc21,i
Cc1cc(C(=O)Nc2ccc([C@H]3OCC(=O)N(CC(C)C)[C@@H]3CO)cc2)n(C)n1,i
Cc1nc(CN2CCOc3c(O)cc(-c4nc5ccccc5s4)cc3C2)no1,-25%
Cn1cc(CN2CCCC(C(=O)N3CCOCC3)C2)c(-c2ccc(C3CCCCC3)cc2)n1 (stereo not given),-23%
O=C(CN1C(=O)NC2(CCCCC2)C1=O)N1CCCCCC1,-14%
O=S(=O)(c1ccc(Cl)cc1)c1nnn2c1nc(NCc1ccc(F)cc1)c1ccccc12,117%
CCC(=O)N1CCc2cc(S(=O)(=O)CCC(=O)N3CCN(c4cccc(Cl)c4)CC3)ccc21,-12%
Cc1ccc(Cl)cc1N1CCN(C(=O)C2CCN(S(=O)(=O)c3cccc4nonc34)CC2)CC1,6.3µM*
CC(=O)N1CCC2(CNS(=O)(=O)c3cnccc3O2)C1 (stereo not given),22%
COc1ccc(Nc2nc3c(S(=O)(=O)c4ccc(C)cc4)nnn3c3ccsc23)cc1Cl,i
SMILES,Pf Dd2 inh
Cc1cccc(C(=O)N2CC(=O)N(c3cccc(Cl)c3)CC2C)n1 (stereo not given),4%
Cc1ccc(C)c(NC(=O)C2CCN(c3ncnc4c3nc3n4CCCCC3)CC2)c1,15%
CN(C)C(=O)C1=NOC2CN(C(=O)Nc3cccnc3)CC12 (stereo not given),-9%
CCCN(CCC)CC(O)Cn1cc(/C=C/C(=O)c2ccc(Br)cc2)c2ccccc21 (stereo not given),3.2µM*
Cc1ccc(/C=C(\C#N)C(=O)Nc2cccc(Cl)c2)o1,-9%
COc1ccc(C(=O)N2CCC[C@H]2c2nc(-c3ccc(OC)c(OC)c3)no2)c(C)c1,-16%
Cc1cc(NC(=O)CCS(=O)(=O)c2cc(Br)cc3c2N(C(=O)C2CC2)CC3)ccc1Br,4.5µM*
COc1ccc(-c2cc(N3CCC(NC(=O)Cc4ccccc4Cl)CC3)n[nH]2)cc1,-9%
CN(CCc1ccccn1)[C@@H]1[C@H](O)[C@H](CO)O[C@@H]1CNC(=O)Nc1ccc(OC(F)(F)F)cc1,i
COc1ccc(C(=O)N2CCC3(CC2)C(OC)C(=O)N3CC2CC2)cn1 (stereo not given),16%
O=C(NC1CCCN(c2cc(-c3ccc(F)cc3)[nH]n2)C1)c1cc2ccccc2[nH]1 (stereo not given),-20%
CCN1c2cc(C(=O)NCc3ccc(C(C)C)cc3)ccc2C(=O)N2CCCCCC21 (stereo not given),11µM*
CCOC(=O)c1ccc(NC(=O)Cn2nc(SC)c(S(=O)(=O)c3ccc(Cl)cc3)c2N)cc1,11µM*
CNC(=O)c1noc(CN2CCCC(CCc3c(F)cccc3F)C2)n1 (stereo not given),-21%
COc1ccccc1N1CCN(C2CCCN(Cc3nc(C(N)=O)no3)C2)CC1 (stereo not given),-21%
COC[C@H]1CCCN1C(=O)CC[C@H]1CNC(=O)[C@@H]2[C@@H](CCN2Cc2ccccc2)N1C,14%[44.1 µM]
O=C1c2[nH]nc(-c3ccccc3O)c2C(c2cccc(OCc3ccccc3)c2)N1CCCO (stereo not given),11µM*
O=C(Cc1c(F)cccc1Cl)Nc1ccc2ncnc(N3CCCC3)c2c1,-20%
CCn1cnnc1CC1CCN(C(=O)NC)C1 (stereo not given),22%
Cc1nn(-c2ccccc2)c(Oc2ccccc2F)c1CCC(=O)NCC1CC1,i
COC(=O)CC1Oc2ccccc2-n2cc(-c3ccc(Cl)cc3)nc21 (stereo not given),3.5µM*
COCCNC(=O)c1nc(-c2ccc(OC)cc2)c2ccccn12,6%
COc1ccccc1OC1(C(=O)O)CCN(Cc2ccccc2F)CC1,4%
